The values below come from PubChem BioAssay (EPA / NIEHS).

A short description of experiment [1]: APR_HepG2_CellCycleArrest_24hr: Apredica 24-hour HepG2 Assay for Cell Cycle Arrest (AID 2282905).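 Also: cell cycle arrest scored as ratio of 2N to 4N nuclear DNA content.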 As to conditions: imaging, actives raise or lower the signal. Summed up: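 Step one: dose HepG2 with test compounds, 0.39–200 uM, 0.5% DMSO, 24 hr. Step two: fix, permeabilize, stain nuclei with Hoechst 33342. Step three: image six fields per well at 20x, quantify DNA content, fit bidirectionally relative to DMSO.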

Experiment [2] is described as follows: APR_HepG2_NuclearSize_24hr: Apredica 24-hour HepG2 Assay for Nuclear Size (AID 2282907). The note with it: high-content imaging, actives raise or lower the signal. Summed up:
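After fixation and permeabilization, 24-hr-treated HepG2 cells were stained with Hoechst 33342 and imaged on an ArrayScan (20x). Doses spanned 0.39–200 uM in duplicate. Nuclear diameter changes in either direction were fitted relative to 0.5% DMSO controls.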

Experiment [3] is described as follows: APR_HepG2_CellLoss_24hr: Apredica 24-hour HepG2 Assay for Cell Loss (AID 2282908).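 As to AC50: fit in both directions so a hit may be cell loss or gain.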 As to conditions: high-content imaging. Summed up:
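Duplicate wells received compound at ten concentrations (0.39–200 uM; final DMSO 0.5% v/v). After fixation with formaldehyde, nuclei stained with Hoechst 33342 were imaged at 20x. Loss or gain of cell count was fitted relative to DMSO controls.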

Experiment [4] is described as follows: APR_HepG2_MicrotubuleCSK_24hr: Apredica 24-hour HepG2 Assay for Microtubule CSK Stabilty (AID 2282909). The note with it: HepG2 microtubule cytoskeleton imaging, actives raise or lower the signal. Summed up: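 Microtubule stability is scored from tubulin immunofluorescence in fixed HepG2 cells imaged at 20x. Cells receive ten compound concentrations up to 200 uM for 24 h; taxol and DMSO serve as positive and negative controls.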

A short description of experiment [5]: APR_HepG2_MitoticArrest_24hr: Apredica 24-hour HepG2 Assay for Mitotic Arrest (AID 2282910). The note with it: high-content imaging, actives raise or lower the signal. Summed up: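 High-content imaging of fixed HepG2 cells labeled with Hoechst 33342 and anti-phospho-histone H3, after 24 h treatment. Ten concentrations 0.39 to 200 uM in duplicate, final DMSO 0.5%; changes fitted both directions relative to DMSO.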

Experiment [6] can be described thus: APR_HepG2_MitoMembPot_24hr: Apredica 24-hour HepG2 Assay for Mitochondrial Membrane Potential (AID 2282911). The note with it: imaging, actives raise or lower the signal. Summed up: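 HepG2 cells exposed 24 h to 0.39–200 uM compounds in duplicate, 0.5% v/v DMSO final. MitoTracker Red CMXRos 250 nM loaded 30 min before formaldehyde fixation; high-content imaging at 20x, bidirectional fit versus DMSO.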

Experiment [7] is described as follows: APR_HepG2_MitoMass_24hr: Apredica 24-hour HepG2 Assay for Mitochondrial Mass (AID 2282912). As to conditions: high-content imaging, actives raise or lower the signal. Summed up:
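Readout: fluorescence of MitoTracker Red CMXRos (250 nM, added 30 min pre-fixation) in fixed HepG2 cells imaged by HCS. Exposure lasted 24 hr at 0.39–200 uM; increases and decreases were both fitted relative to DMSO.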

Experiment [8] in a line: APR_HepG2_p53Act_24hr: Apredica 24-hour HepG2 Assay for p53 Activation (AID 2282913).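 Also: p53 protein immunofluorescence averaged per cell in HepG2 with Hoechst nuclei.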 As to conditions: high-content imaging, actives raise or lower the signal. Summed up:
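HepG2 cells exposed 24 h to compounds at 0.39–200 uM in duplicate, 0.5% v/v DMSO final; fixed, permeabilized, stained with anti-p53 antibody and Hoechst 33342; fluorescence imaging; bidirectional curve fit versus DMSO.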

Experiment [9] is described as follows: APR_HepG2_CellCycleArrest_72hr: Apredica 72-hour HepG2 Assay for Cell Cycle Arrest (AID 2282914). As to conditions: high-content imaging, actives raise or lower the signal. Summed up:
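HepG2 cells exposed 72 h in duplicate to 0.39–200 uM compound, 0.5% DMSO final. Formaldehyde-fixed, Hoechst 33342-stained nuclei imaged at 20x, six fields per well; DNA content per valid cell quantified by cell-cycle image analysis, bidirectional fit versus DMSO.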

Experiment [10] is described as follows: APR_HepG2_CellLoss_72hr: Apredica 72-hour HepG2 Assay for Cell Loss (AID 2282915). As to conditions: high-content imaging. Summed up: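 Cell number comes from Hoechst 33342-labelled nuclei, imaged at 20x after 3.7% formaldehyde fixation. Dosing was 0.39–200 uM, ten concentrations in duplicate, 0.5% DMSO final, for 72 h. Bidirectional fit relative to DMSO baseline.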

Experiment [11] in a line: APR_HepG2_P-H2AX_72hr: Apredica 72-hour HepG2 Assay for H2AX Phosphorylation (AID 2282916).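 Also: phospho-histone H2A.x immunostain intensity per cell marking DNA damage.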 The note with it: imaging, actives raise or lower the signal. Summed up: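 Phospho-H2A.x imaging endpoint in HepG2 after 72 hr compound exposure (0.39–200 uM, duplicate wells). Activity derived by bidirectional curve fitting with DMSO as baseline.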
The nature of experiment [12]: APR_HepG2_MitoMembPot_72hr: Apredica 72-hour HepG2 Assay for Mitochondrial Membrane Potential (AID 2282917). The note with it: imaging, actives raise or lower the signal. Summed up: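 Membrane potential read by MitoTracker Red CMXRos (250 nM, 30 min, pre-fixation) fluorescence imaging of HepG2 after 72 hr exposure. Ten concentrations, 0.39–200 uM, duplicate wells, 0.5% DMSO; fitted in both directions against DMSO baseline.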

Experiment [13] in a line: APR_HepG2_MitoticArrest_72hr: Apredica 72-hour HepG2 Assay for Mitotic Arrest (AID 2282918). The note with it: high-content imaging, actives raise or lower the signal. Summed up:
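HepG2 cells treated 72 h at 0.39–200 uM, 0.5% DMSO final; formaldehyde-fixed, stained with Hoechst 33342 and phospho-histone H3 antibody, imaged by high-content fluorescence; bidirectional fit versus DMSO.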

A short description of experiment [14]: APR_HepG2_MicrotubuleCSK_72hr: Apredica 72-hour HepG2 Assay for Microtubule CSK Stabilty (AID 2282919). As to conditions: HepG2 microtubule cytoskeleton, high-content imaging, actives raise or lower the signal. Summed up:
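High-content imaging of alpha-tubulin staining in fixed HepG2 cells after 72 hr treatment with ten concentrations from 0.39 to 200 uM (0.5% DMSO). Fitting was bidirectional against DMSO; taxol served as positive control.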

A short description of experiment [15]: APR_HepG2_P-H2AX_24hr: Apredica 24-hour HepG2 Assay for H2AX Phosphorylation (AID 2282920). As to conditions: high-content imaging, actives raise or lower the signal. Summed up:
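HepG2 cells dosed 24 h at 0.39–200 uM (10 points, duplicate, 0.5% DMSO final). Formaldehyde-fixed and permeabilized, then immunostained for phospho-H2A.x with Hoechst. Fluorescence quantified by high-content imaging, fitted bidirectionally versus DMSO.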

The nature of experiment [16]: APR_HepG2_StressKinase_72hr: Apredica 72-hour HepG2 Assay for Stress Kinase (AID 2282921). As to conditions: HepG2 stress kinase (phospho-c-Jun) imaging, actives raise or lower the signal. Summed up: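 Stress kinase signal reflects nuclear phospho-c-Jun staining in fixed, permeabilized cells exposed 72 h to compound at 0.39–200 uM; DMSO-normalized, fitted for increases or decreases.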

Experiment [17] can be described thus: APR_HepG2_StressKinase_24hr: Apredica 24-hour HepG2 Assay for Stress Kinase (AID 2282922). The note with it: HepG2 stress kinase (phospho-c-Jun) imaging, actives raise or lower the signal. Summed up:
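High-content imaging of phospho-c-Jun immunofluorescence in fixed, permeabilized HepG2 cells after 24 h dosing. Ten concentrations, 0.39 to 200 uM, run in duplicate at 0.5% v/v DMSO; gain or loss of signal versus DMSO.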

Experiment [18] can be described thus: APR_HepG2_p53Act_72hr: Apredica 72-hour HepG2 Assay for p53 Activation (AID 2282923).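 Also: average cellular p53 protein immunofluorescence intensity in HepG2 cells.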 As to conditions: high-content imaging, actives raise or lower the signal. Summed up:
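Fixed-cell p53 staining (sheep primary, Cy5 secondary) measured by fluorescence imaging following 72 hr treatment at 0.39–200 uM in 0.5% DMSO; DMSO served as negative control and baseline.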

The nature of experiment [19]: APR_HepG2_MitoMass_72hr: Apredica 72-hour HepG2 Assay for Mitochondrial Mass (AID 2282924).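 Also: MitoTracker Red CMXRos stain intensity per cell imaged as mitochondrial mass.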 The note with it: high-content imaging, actives raise or lower the signal. Summed up: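 Readout is imaged MitoTracker Red (250 nM, 30 min, pre-fixation) signal, fitted bidirectionally against DMSO baseline. Human HepG2 liver cells received compound 0.39–200 uM in duplicate for 72 hr, final DMSO 0.5%.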

Experiment [20] is described as follows: APR_HepG2_NuclearSize_72hr: Apredica 72-hour HepG2 Assay for Nuclear Size (AID 2282925). As to conditions: high-content imaging, actives raise or lower the signal. Summed up:
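Nuclear size was read by high-content imaging of Hoechst 33342 stain after formaldehyde fixation. Compounds ran 72 h on HepG2 at 0.39 to 200 uM, with final DMSO 0.5% v/v. Curves fitted both directions relative to DMSO control.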

Each structure is given as a SMILES string. Activity calls are given as the source filed them. The calls were made as follows: active = hit-call score of the fitted dose curve at least 0.9, where 1 is the maximum; inactive = score below 0.9.

As a reminder, the AC50 is the concentration at which the activity in the assay is half-maximal. Turning to `CCCCCCCCCCCCCN1CC(C)OC(C)C1` (centres undefined), the result in experiment [1], in [6], in experiment [11], in experiment [12], in experiment [13] and in experiment [14] was inactive. Moreover, the result in experiment [16], in experiment [17], in [18], in experiment [19] and in experiment [20] was inactive. Besides, the AC50 is 105 µM (active) in [2]; 91.8 µM (active) in experiment [3]; 166 µM (active) in experiment [4]; 97.6 µM (active) in [5]; 189 µM (active) in experiment [7]; 66.8 µM (active) in experiment [8]. In addition, the figures for the AC50 in [9], in [10] and in [15] were 70.4 µM (active), 78.9 µM (active) and 76.6 µM (active), respectively.

Take `CC(C)(C)OOC(=O)c1ccccc1`: the result in experiment [1], in [14], in experiment [17] and in experiment [20] was inactive. In addition, the AC50 is 38.6 µM (active) in experiment [2]; 33.3 µM (active) in [3]; 48.2 µM (active) in experiment [4]; 20.5 µM (active) in experiment [5]; 33.8 µM (active) in experiment [6]; 34.1 µM (active) in experiment [7]. In addition, the AC50 in [8] is 22.8 µM (active); in [9], 21.8 µM (active); in [10] it was 26.6 µM (active); in experiment [11] it was 35.1 µM (active); in experiment [12], 20.1 µM (active); in experiment [13], 23.1 µM (active). Besides, the AC50 in [15] was 16.4 µM (active); in experiment [16], 50 µM (active); in [18] it was 21.5 µM (active); in experiment [19] it was 54 µM (active).

`CNC(=O)Oc1cccc2c1OC(C)(C)C2`: the result in [1], in [2], in [3], in experiment [4], in [5] and in experiment [6] was inactive. In addition, the outcome in experiment [7], in experiment [8], in experiment [9], in experiment [10], in experiment [11] and in experiment [12] was inactive. Further, the outcome in experiment [13], in experiment [14], in [15], in experiment [16], in experiment [17] and in [18] was inactive. Also, the outcome in [19] and in [20] was inactive.

For the molecule `c1ccc(C2CO2)cc1` (centres undefined), the outcome in experiment [1], in experiment [2], in experiment [3], in experiment [4], in experiment [5] and in [6] was inactive. Besides, the result in [7], in experiment [8], in experiment [9], in [10], in experiment [11] and in experiment [12] was inactive. The molecule was classed as inactive in [13], in [14], in [15], in experiment [16], in experiment [17] and in experiment [18]. For the same molecule, the molecule was classed as inactive in experiment [19] and in experiment [20].

Consider `CCC12COCN1COC2`, for which the AC50 in experiment [1] is 45.1 µM (active); in experiment [5], 93.6 µM (active); in experiment [8] it was 86 µM (active); in experiment [11] it was 82.1 µM (active); in [13], 83.2 µM (active); in experiment [15], 87.6 µM (active). In addition, the AC50 is 99.5 µM (active) in [17] and 79.2 µM (active) in [18]. In addition, the molecule was called inactive in [2], in [3], in [4], in experiment [6], in [7] and in experiment [9]. The result in experiment [10], in experiment [12], in [16], in [19] and in experiment [20] was inactive.

Regarding `Nc1ccc([N+](=O)[O-])cc1`, the outcome in experiment [1], in experiment [2], in experiment [3], in experiment [4], in experiment [5] and in experiment [6] was inactive. The outcome in experiment [7], in experiment [8], in experiment [9], in experiment [10], in experiment [11] and in experiment [12] was inactive. The result in [13], in experiment [14], in experiment [15], in experiment [16], in experiment [17] and in [18] was inactive. Moreover, the molecule was classed as inactive in experiment [19] and in experiment [20].
